Experimental findings from PubChem BioAssay (NCI) are described below.

Where “and” joins values, the source holds several entries; their conditions need not be identical. Equal entries are not always repeated. Compounds without any hit were thinned out: in the full panel of roughly 83,000, 20% have a hit.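 Method: cells in 96-well plates; compound added at one concentration; 48 h incubation; percent growth measured; values under 10 scored active.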 Values without a mark were called inactive. Calls of active or inactive are those of the source.

Among the test systems are T-47D breast; BT-549 breast; MDA-MB-435 melanoma; SW-620 colon; MCF7 breast; HCT-116 colon; HCC-2998 colon; KM12 colon; MDA-MB-468 breast.
What all share (assay): NCI-60 one-dose screen, 48 h (100 = growth as untreated, 0 = no growth, -100 = all killed)
What all share (details): 10 µM

For the compound `CCCCCCCCCCCCCCCCCCCC(=O)NCCc1c[nH]c2ccc(OC(=O)CCCC(=O)OCCOOCCOOCCOOCCOOCCOOCCOOCCOOCCOOCCOOCCOOCCOOCCOC)cc12`, the growth in the test with T-47D breast was 22.4%; in the test with BT-549 breast, -20.2% (active); in the test on MDA-MB-435 melanoma it was 82.7%; in the test with SW-620 colon, 83%; in the test on MCF7 breast it was 24.3%; with HCT-116 colon, 32.7%. Moreover, the values for the growth with HCC-2998 colon, in the test with KM12 colon and with MDA-MB-468 breast were 87.8%, 35.7% and 85.6%, respectively.

In the case of `COc1ccc(-c2nc(S(=O)(=O)c3ccc(C)cc3)c(S(C)(=O)=O)o2)cc1`, the growth in the test on T-47D breast was -75.7% (active); with BT-549 breast, -12.5% (active); in the test on MDA-MB-435 melanoma, -97.1% (active); in the test with SW-620 colon it was -58.5% (active); in the test with MCF7 breast, -53.1% (active); in the test on HCT-116 colon, -0.211% (active). In addition, the results for the growth with HCC-2998 colon, in the test with KM12 colon and in the test on MDA-MB-468 breast were -87.6% (active), -19% (active) and -92.9% (active), respectively.

In the case of `O=C(CNc1nc(-c2ccccc2)cs1)Nc1ccc(Cl)cc1`, the growth is -34.6% (active) in the test with T-47D breast; -54.5% (active) in the test on BT-549 breast; -58.5% (active) with MDA-MB-435 melanoma; -68.5% (active) in the test on SW-620 colon; -85.5% (active) in the test with MCF7 breast; -41.2% (active) with HCT-116 colon. Also, the growth with HCC-2998 colon was -94.6% (active); in the test with KM12 colon it was -83.8% (active); in the test on MDA-MB-468 breast, -81.2% (active).

For `Cc1ccc(C(C)C)cc1NC(=O)c1ccccc1N(C)C`, the growth in the test on T-47D breast is 57.1%; in the test with BT-549 breast it was 102%; in the test on MDA-MB-435 melanoma it was 95%; in the test on SW-620 colon, 106%; in the test on MCF7 breast, 82.8%; in the test with HCT-116 colon, 68.3%. The figures for the growth with HCC-2998 colon, in the test on KM12 colon and with MDA-MB-468 breast were 96.7%, 86.7% and 71.9%, respectively.

As for `CCN1CCN(c2ccc(NC(=O)Nc3ccc(-c4cc(C(=O)NC)c5ncccc5n4)cc3)cc2C(F)(F)F)CC1`, the growth with T-47D breast is 49.4%; in the test with BT-549 breast it was -96% (active); in the test on MDA-MB-435 melanoma, -100% (active); in the test with SW-620 colon, -100% (active); in the test with MCF7 breast, -83.1% (active); in the test on HCT-116 colon it was -100% (active). The growth was -100% (active) with HCC-2998 colon, -98.8% (active) in the test on KM12 colon and -96.4% (active) with MDA-MB-468 breast.

In the case of `C/C(=C\CSc1ccccc1C(=O)O)CCCC(C)CCCC(C)CCCC(C)C` (stereo unspecified), the growth in the test with T-47D breast was 37.3%; in the test on BT-549 breast, 80.6%; in the test on MDA-MB-435 melanoma, 71.8%; in the test on SW-620 colon, 55.1%; in the test on MCF7 breast, 50.4%; with HCT-116 colon, 34.4%. In addition, the growth with HCC-2998 colon is 18.3%; in the test on KM12 colon, 46.4%; with MDA-MB-468 breast, 60.3%.

`Cc1cc(C)nc(NS(=O)(=O)c2ccc(N/C(N)=N/c3nccc(-c4ccccc4)n3)cc2)n1`: the growth is 25.1% with T-47D breast; 83.7% in the test with BT-549 breast; 86% in the test on MDA-MB-435 melanoma; 93.8% in the test with SW-620 colon; 37% with MCF7 breast; 76.6% in the test with HCT-116 colon. For the same compound, the growth in the test on HCC-2998 colon is 85.3%; with KM12 colon, 78.8%; in the test on MDA-MB-468 breast it was 64.2%.

Regarding `CC(C)(C)c1ccc(NCc2cn(-c3ccc(C(=O)O)cc3)nc2-c2ccc(C#N)cc2)cc1`, the growth with T-47D breast is 21.4%; with BT-549 breast, -2.13% (active); in the test on MDA-MB-435 melanoma it was 34%; in the test on SW-620 colon it was 32.2%; in the test with MCF7 breast, 6.04% (active); in the test with HCT-116 colon it was -13.9% (active). Also, the results for the growth with HCC-2998 colon, in the test with KM12 colon and in the test on MDA-MB-468 breast were -66.6% (active), -38.3% (active) and 19%, respectively.

With `c1ccc(C(=C(c2ccc(OCCN3CCCCC3)cc2)c2ccc(OCCN3CCCCC3)cc2)C2CCCC2)cc1`, the growth in the test with T-47D breast is -1.48% (active); in the test with BT-549 breast, -54.7% (active); with MDA-MB-435 melanoma, -98.5% (active); in the test with SW-620 colon, -62.6% (active); in the test with MCF7 breast it was -71.1% (active); in the test on HCT-116 colon, -62.8% (active). Moreover, the growth in the test on HCC-2998 colon was -99.5% (active); in the test with KM12 colon, -80.5% (active); in the test with MDA-MB-468 breast, -87.8% (active).

Turning to `CC1=C(c2cc(-c3ccc(Cl)cc3)c(C#N)c(N)n2)C(c2ccccc2)NC(=S)N1` (stereo unspecified), the growth in the test on T-47D breast was 54.5%; in the test on BT-549 breast, 42.1%; in the test on MDA-MB-435 melanoma it was 25.3%; in the test on SW-620 colon, 45.7%; with MCF7 breast it was 31.6%; in the test with HCT-116 colon, -18.8% (active). In addition, the growth with HCC-2998 colon was 83.3%; with KM12 colon, 49.5%; in the test with MDA-MB-468 breast, 35%.

As for `COc1cc(Cn2c(C(F)(F)F)cc3c(Cl)ncnc32)ccn1`, the growth with T-47D breast was 66.5%; in the test with BT-549 breast, -15.9% (active); in the test with MDA-MB-435 melanoma, -0.488% (active); with SW-620 colon it was 4.9% (active); in the test on MCF7 breast, 7.67% (active); in the test on HCT-116 colon it was -23.4% (active). Further, the growth in the test with HCC-2998 colon was -95.6% (active); with KM12 colon, 30.8%; in the test with MDA-MB-468 breast it was -80.9% (active).

As for `O=c1nc(-c2ccccc2)cc(-c2cc3ccccc3nc2Cl)[nH]1`, the growth in the test on T-47D breast was 45.5%; with BT-549 breast it was 12.9%; in the test with MDA-MB-435 melanoma it was 53.5%; with SW-620 colon, -63.6% (active); in the test with MCF7 breast it was 4.69% (active); in the test with HCT-116 colon it was -91.6% (active). In addition, the values for the growth in the test on HCC-2998 colon, in the test on KM12 colon and in the test with MDA-MB-468 breast were 44.9%, -15.4% (active) and 17.2%, respectively.

Turning to `O=C1Nc2ccc(Cl)cc2/C1=C/c1ccc(OCc2ccc(Br)cc2F)cc1`, the growth with T-47D breast was 10.1%; in the test with BT-549 breast, 81.9%; in the test on MDA-MB-435 melanoma it was 60.2%; with SW-620 colon, 23.6%; with MCF7 breast, 12.1%; in the test on HCT-116 colon, -10.8% (active). Further, the growth with HCC-2998 colon is 77.5%; with KM12 colon it was 59.1%; in the test on MDA-MB-468 breast, 92.6% and 48.8%.

With `O=C(c1ccc(-n2c(=O)[nH]c3ccccc3c2=O)cc1)N1CCOCC1`, the growth in the test on T-47D breast is 99.7%; in the test with BT-549 breast it was 75.6%; with MDA-MB-435 melanoma it was 102%; in the test with SW-620 colon, 97.1%; with MCF7 breast it was 101%; in the test with HCT-116 colon, 99.2%. Moreover, the growth in the test on HCC-2998 colon was 116%; in the test on KM12 colon it was 114%; with MDA-MB-468 breast, 94.7%.
